Measurements reported in PubChem BioAssay (Tox21).
Records with an inconclusive call do not appear. The source made the active and inactive calls. Unless noted, calls come from the whole dose curve. Positions of bridges follow the written chain, without caps; N, C: chain ends. Non-standard residues stand in square brackets, D forms with d. Residues, ends and D or L forms follow the SMILES beside them. hArg = N=C(N)NCCCC[C@H](N)C(=O)O; Mpa = O=C(O)CCS

What was measured:
[1] = qHTS assay to identify small molecule antagonists of the estrogen receptor beta (ER-beta) signaling pathway - cell viability counter screen (AID 1259382; active = well fitted curve in the direction sought with a large enough effect in the repeat runs; an effect the other way counts as inactive or inconclusive;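 note: HEK293T cells carrying ER-beta-UAS-bla reporter stimulated with estradiol; series mostly up to about 92 µM; nearly all actives have a fitted effect of over 55% in size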)
Outline: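 CellTiter-Glo ATP luminescence measured after the LiveBLAzer read in the same wells; ER-beta-UAS-bla HEK293T cells, 16 hr compound treatment with 1nM 17-beta-estradiol agonist at 37C, 5% CO2.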

[2] = qHTS assay to identify small molecule agonists or antagonists of the thyroid stimulating hormone receptor (TSHR) signaling pathway - wild type cell line counter screen (AID 1259384)
Outline: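 Wild-type Hek293 cells, 800/well, 18 h at 37C, then compound with Ro20-1724 for 30 min RT. cAMP by HTRF (cAMP-d2/anti-cAMP cryptate), 1 h RT, fluorescence read. 15 concentrations, triplicates.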

[3] = molecular target: Thyrotropin receptor (Homo sapiens) (UniProt P16473); assay: qHTS assay to identify small molecule antagonists of the thyroid stimulating hormone receptor (TSHR) signaling pathway (AID 1259385); note: nearly all actives have a fitted effect of over 20% in size
Sequence of Thyrotropin receptor (Homo sapiens) (P16473 whole entry, looked up): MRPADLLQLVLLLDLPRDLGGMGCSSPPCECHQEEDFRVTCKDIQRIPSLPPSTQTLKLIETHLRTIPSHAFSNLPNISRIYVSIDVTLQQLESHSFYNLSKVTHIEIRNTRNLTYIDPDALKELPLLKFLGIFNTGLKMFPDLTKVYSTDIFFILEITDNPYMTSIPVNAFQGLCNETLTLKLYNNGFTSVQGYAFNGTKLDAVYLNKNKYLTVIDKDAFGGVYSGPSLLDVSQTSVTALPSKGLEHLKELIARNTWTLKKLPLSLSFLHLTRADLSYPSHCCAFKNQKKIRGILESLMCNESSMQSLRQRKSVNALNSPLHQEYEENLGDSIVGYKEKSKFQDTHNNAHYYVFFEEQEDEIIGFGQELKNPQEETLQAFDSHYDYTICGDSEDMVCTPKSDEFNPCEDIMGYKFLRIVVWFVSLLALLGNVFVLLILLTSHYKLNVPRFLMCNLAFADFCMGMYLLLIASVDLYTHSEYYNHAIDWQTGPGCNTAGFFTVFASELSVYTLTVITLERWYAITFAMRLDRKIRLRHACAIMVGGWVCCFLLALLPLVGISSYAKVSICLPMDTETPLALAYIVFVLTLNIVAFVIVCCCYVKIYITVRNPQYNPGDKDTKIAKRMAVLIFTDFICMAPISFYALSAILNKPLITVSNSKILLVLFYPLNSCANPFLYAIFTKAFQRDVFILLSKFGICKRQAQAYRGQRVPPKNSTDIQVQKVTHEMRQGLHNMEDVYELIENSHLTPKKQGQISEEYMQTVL
Outline: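 TSHR-HEK293 cells (800/well) plated 18 h, then compounds with Ro20-1724 and TSH at 1.5 ng/mL final, 30 min at room temperature. cAMP quantified by HTRF (cAMP-d2/anti-cAMP-cryptate, 1 h); 15 concentrations in triplicate.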

[4] = qHTS assay to identify small molecule agonists of the estrogen receptor alpha (ER-alpha) signaling pathway in the presence of an antagonist - cell viability counter screen (AID 1259386; active = well fitted curve in the direction sought with a large enough effect in the repeat runs; an effect the other way counts as inactive or inconclusive;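 note: series mostly up to about 92 µM; cells exposed to compounds for 22 h at 37 °C before the viability read; nearly all actives have a fitted effect of over 30% in size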)
Outline: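 Using estrogen-depleted VM7Luc4E2 cells, the 15-concentration compound series was applied together with 10.0nM ICI-182,780 and incubated 22hr at 37C/5% CO2. Cell viability was then scored by CellTiter-Fluor.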

[5] = molecular target: Progesterone receptor (Homo sapiens) (UniProt P06401); assay: qHTS assay to identify small molecule agonists of the progesterone receptor (PR) signaling pathway (AID 1346784); note: nearly all actives have a fitted effect of over 30% in size
Sequence of Progesterone receptor (Homo sapiens) (P06401 whole entry, looked up): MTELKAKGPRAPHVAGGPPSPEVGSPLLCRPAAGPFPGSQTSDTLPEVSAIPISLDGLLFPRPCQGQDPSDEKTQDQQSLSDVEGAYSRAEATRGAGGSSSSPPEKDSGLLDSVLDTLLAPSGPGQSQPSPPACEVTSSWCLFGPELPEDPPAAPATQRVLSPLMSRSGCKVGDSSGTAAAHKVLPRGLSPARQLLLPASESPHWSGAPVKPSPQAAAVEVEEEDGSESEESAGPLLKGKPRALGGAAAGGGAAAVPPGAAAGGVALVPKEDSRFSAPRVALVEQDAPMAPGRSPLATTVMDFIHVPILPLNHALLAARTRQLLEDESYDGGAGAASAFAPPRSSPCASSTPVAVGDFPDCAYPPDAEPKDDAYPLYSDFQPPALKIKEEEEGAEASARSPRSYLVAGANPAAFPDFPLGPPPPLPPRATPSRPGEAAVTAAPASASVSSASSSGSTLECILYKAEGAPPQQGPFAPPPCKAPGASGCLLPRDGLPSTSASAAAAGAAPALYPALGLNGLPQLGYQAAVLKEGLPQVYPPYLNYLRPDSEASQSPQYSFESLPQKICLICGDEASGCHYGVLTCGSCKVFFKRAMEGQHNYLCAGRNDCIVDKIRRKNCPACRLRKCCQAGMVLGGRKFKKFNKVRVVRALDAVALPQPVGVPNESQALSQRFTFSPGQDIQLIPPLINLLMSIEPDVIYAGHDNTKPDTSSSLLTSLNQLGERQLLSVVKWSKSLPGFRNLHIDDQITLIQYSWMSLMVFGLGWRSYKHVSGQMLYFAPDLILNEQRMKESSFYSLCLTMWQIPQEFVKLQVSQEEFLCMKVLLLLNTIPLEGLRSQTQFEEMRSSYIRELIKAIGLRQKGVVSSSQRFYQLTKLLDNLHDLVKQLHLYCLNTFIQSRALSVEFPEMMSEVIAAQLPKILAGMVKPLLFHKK
Outline: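 Seed PR-UAS-bla HEK 293T cells (2% charcoal-stripped FBS), incubate 6 hr at 37C; add compounds in DMSO, 16 hr at 37C; add LiveBLAzer B/G substrate, 2 hr RT; read fluorescence intensity.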

[6] = molecular target: Progesterone receptor (Homo sapiens) (UniProt P06401); assay: qHTS assay to identify small molecule antagonists of the progesterone receptor (PR) signaling pathway (AID 1346795; active = well fitted inhibition curve with a large enough effect in the signal ratio in the repeat runs, not every such curve was filed as active; the % refers to the signal ratio; note: potency is the fitted concentration of half-maximal effect)
Outline: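 Screening used a GripTite HEK293T line with PR-responsive UAS-beta-lactamase. Cells were challenged with compound in the presence of 1 nM R5020 final for 16 hr at 37C; B/G FRET substrate, 2 hr room temperature, fluorescence.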

[7] = qHTS assay to identify small molecule antagonists of the progesterone receptor (PR) signaling pathway - cell viability counter screen (AID 1346798; active = well fitted curve in the direction sought with a large enough effect in the repeat runs; an effect the other way counts as inactive or inconclusive; note: series mostly up to about 92 µM; nearly all actives have a fitted effect of over 50% in size)
Outline: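 Measures cytotoxicity in parallel with the PR antagonist reporter read: HEK293T PR-UAS-bla cells get compound and R5020 for 16 hr, and remaining viable cells are quantified by CellTiter-Glo luminescence.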

[8] = qHTS assay to identify small molecule agonists of the progesterone receptor (PR) signaling pathway - cell viability counter screen (AID 1346799); note: nearly all actives have a fitted effect of over 45% in size
Outline: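 Using the same plates as the PR reporter screen, HEK293T PR-UAS-bla cells received compounds for 16 hr at 37C and were then lysed with CellTiter-Glo; luminescence was read 30 min later at room temperature.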

[9] = molecular target: Estrogen receptor (Homo sapiens) (UniProt P03372); assay: qHTS assay to identify small molecule agonists of the estrogen receptor alpha (ER-alpha) signaling pathway in the presence of an antagonist (AID 1259383); note: top concentration of the series differs between compounds; nearly all actives have a fitted effect of over 15% in size
Sequence of Estrogen receptor (Homo sapiens) (P03372 whole entry, looked up): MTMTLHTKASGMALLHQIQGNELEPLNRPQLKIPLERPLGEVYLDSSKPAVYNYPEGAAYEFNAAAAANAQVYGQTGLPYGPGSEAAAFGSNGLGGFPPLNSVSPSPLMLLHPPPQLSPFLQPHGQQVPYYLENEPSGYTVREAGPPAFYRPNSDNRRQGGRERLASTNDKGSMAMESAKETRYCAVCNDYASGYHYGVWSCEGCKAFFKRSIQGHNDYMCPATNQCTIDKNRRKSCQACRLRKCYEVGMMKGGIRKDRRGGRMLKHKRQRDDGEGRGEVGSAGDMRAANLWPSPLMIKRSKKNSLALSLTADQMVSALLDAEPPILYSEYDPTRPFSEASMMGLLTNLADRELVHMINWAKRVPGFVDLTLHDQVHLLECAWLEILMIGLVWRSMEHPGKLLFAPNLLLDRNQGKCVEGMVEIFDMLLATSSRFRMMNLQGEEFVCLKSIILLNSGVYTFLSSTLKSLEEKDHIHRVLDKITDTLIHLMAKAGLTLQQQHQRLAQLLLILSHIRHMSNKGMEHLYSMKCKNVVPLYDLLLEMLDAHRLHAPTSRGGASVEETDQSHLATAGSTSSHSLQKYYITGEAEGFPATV
Outline: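 Luminescent ERE-luciferase reporter, VM7Luc4E2 cells (endogenous ER-alpha); 10.0nM ICI-182,780 final; 15-point compound titration; 22hr at 37C; ONE-Glo, 30min RT.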
% is set by controls: 0 for no effect and ±100 for the full control effect.

C=CC(=O)CCCCC
inactive: outcome [1] | outcome [2] | outcome [3] | outcome [4] | Potency [5] | Potency [6] | outcome [7] | outcome [8]

CCCCCCCCCCCCCCC(=O)NC(CO)CCCCCCCCCCCCCC (stereo not drawn)
inactive: outcome [1] | Potency [9] | outcome [2] | outcome [4] | Potency [5] | outcome [7] | outcome [8]

O=C=NCC1CCCC(CN=C=O)C1 (stereo not drawn)
inactive: outcome [1] | Potency [9] | outcome [2] | outcome [3] | outcome [4] | outcome [7] | outcome [8]

c1ccc2cnccc2c1
inactive: outcome [1] | Potency [9] | outcome [4] | Potency [5] | outcome [7] | outcome [8]

CC1OCCC1=O (stereo not drawn)
inactive: outcome [1] | Potency [9] | outcome [2] | outcome [3] | outcome [4] | outcome [7] | outcome [8]

NC(=O)[C@@H]1CSSCCC(=O)N[C@@H](CCCCN=C(N)N)C(=O)NCC(=O)N[C@@H](CC(=O)O)C(=O)N[C@@H](Cc2c[nH]c3ccccc23)C(=O)N2CCC[C@H]2C(=O)N1 ([Mpa][hArg]GDWPC-NH2; disulfide 1-7)
inactive: outcome [1] | outcome [2] | outcome [3] | outcome [4] | Potency [5] | Potency [6] | outcome [7] | outcome [8]

C=CCN1C[C@H](C(=O)N(CCCN(C)C)C(=O)NCC)C[C@@H]2c3cccc4[nH]cc(c34)C[C@H]21
inactive: outcome [1] | Potency [9] | outcome [2] | Potency [5] | outcome [7]

O=C(O)CONC(=O)c1ccccc1
inactive: outcome [1] | outcome [2] | outcome [3] | outcome [4] | Potency [5] | Potency [6] | outcome [7] | outcome [8]

CN(C)CCCCl
inactive: outcome [1] | Potency [9] | outcome [2] | outcome [4] | Potency [6] | outcome [7] | outcome [8]

Cc1ncc([N+](=O)[O-])n1CC(C)O (stereo not drawn)
inactive: outcome [1] | Potency [9] | outcome [4] | Potency [5] | Potency [6] | outcome [7] | outcome [8]

COC(=O)c1cccc(Cl)c1
inactive: outcome [1] | Potency [9] | outcome [2] | outcome [4] | Potency [5] | outcome [7] | outcome [8]

N#Cc1cscn1
inactive: outcome [1] | outcome [2] | outcome [3] | outcome [4] | Potency [5] | Potency [6] | outcome [7] | outcome [8]

OC[C@@H](O)C(O)[C@@H](O)CO (stereo partly drawn)
inactive: outcome [1] | outcome [2] | outcome [3] | outcome [4] | Potency [5] | Potency [6] | outcome [7] | outcome [8]

CCn1cc(C(=O)O)c(=O)c2cnc(N3CCCC3)nc21
inactive: activity change, negative = cytotoxicity [1] 13.9% [at 8.39 µM] | cAMP activity change [2] -5.06% [at 8.39 µM] | activity change, negative = inhibition [3] -0.0847% [at 8.39 µM] | activity change, negative = cytotoxicity [4] -1.71% [at 8.39 µM] | activation [5] 0.947% [at 8.39 µM] | activity change, negative = cytotoxicity [7] 1.24% [at 8.39 µM] | activity change, negative = cytotoxicity [8] 1.71% [at 8.39 µM]

NCc1ccc(S(N)(=O)=O)cc1
inactive: outcome [1] | outcome [2] | outcome [3] | outcome [4] | outcome [7] | outcome [8]

C=C(C)[C@@H]1CC=C(C)C(=O)C1
inactive: outcome [1] | outcome [2] | outcome [3] | outcome [4] | Potency [6] | outcome [7] | outcome [8]

CC(C)=CCC[C@@](C)(O)[C@H]1CC=C(C)CC1
inactive: outcome [1] | outcome [2] | outcome [3] | outcome [4] | Potency [5] | Potency [6] | outcome [8]

O=[N+]([O-])c1c(Cl)cc(Cl)cc1Cl
inactive: outcome [1] | outcome [2] | outcome [4] | Potency [5] | Potency [6] | outcome [7] | outcome [8]

C=C(C)C1CC=C(C)C(=O)C1 (stereo not drawn)
inactive: outcome [1] | outcome [2] | outcome [3] | outcome [4] | Potency [5] | outcome [7] | outcome [8]

O=Cc1ccccc1Cl
inactive: outcome [1] | outcome [4] | Potency [5] | outcome [7] | outcome [8]

O=S(=O)(O)c1ccc2c(N=Nc3ccc(S(=O)(=O)O)c4ccccc34)c(O)c(S(=O)(=O)O)cc2c1
inactive: activity change, negative = cytotoxicity [1] -3.29% [at 8.39 µM] | cAMP activity change [2] -0.796% [at 8.39 µM] | activity change, negative = inhibition [3] -3.96% [at 8.39 µM] | activity change, negative = inhibition [6] -1.68% [at 8.39 µM] | activity change, negative = cytotoxicity [7] 12.1% [at 8.39 µM] | activity change, negative = cytotoxicity [8] 18.6% [at 8.39 µM]

CC(=O)OC(C)=O
inactive: outcome [1] | outcome [2] | outcome [3] | outcome [4] | Potency [5] | outcome [7] | outcome [8]

CN1CCOC(c2ccccc2)c2ccccc2C1 (stereo not drawn)
inactive: outcome [1] | outcome [2] | outcome [3] | outcome [4] | Potency [5] | Potency [6] | outcome [7] | outcome [8]

CNCCS(=O)(=O)O
inactive: outcome [1] | outcome [2] | outcome [3] | outcome [4] | Potency [5] | Potency [6] | outcome [7] | outcome [8]

c1ccc(B(c2ccccc2)c2ccccc2)cc1
active: Potency [6] 54.4 µM
inactive: outcome [1] | outcome [4] | Potency [5] | outcome [7] | outcome [8]

OCC1(CO)COCOC1
inactive: outcome [1] | outcome [2] | outcome [3] | outcome [4] | Potency [5] | outcome [7]

C=CCCCCCCCC
inactive: outcome [1] | outcome [2] | outcome [3] | outcome [4] | Potency [5] | outcome [7] | outcome [8]

COc1c2occc2c(OC)c2c(=O)cc(C)oc12
inactive: outcome [1] | outcome [2] | outcome [3] | outcome [4] | Potency [5] | outcome [7] | outcome [8]

Cc1ccc(C(C)NC(=O)[C@@H](NC(=O)OC(C)C)C(C)C)cc1 (stereo partly drawn)
inactive: outcome [1] | outcome [2] | outcome [3] | outcome [4] | Potency [5] | Potency [6] | outcome [7] | outcome [8]

CC1=NN(c2ccc(S(=O)(=O)O)cc2)C(=O)C1
inactive: outcome [1] | outcome [2] | outcome [3] | outcome [4] | Potency [5] | Potency [6] | outcome [7] | outcome [8]

CC(N)CCCC(C)(C)O (stereo not drawn)
inactive: outcome [1] | outcome [2] | outcome [3] | outcome [4] | Potency [5] | Potency [6] | outcome [8]

CCCCCCCCCCCCCBr
inactive: outcome [1] | outcome [4] | outcome [7] | outcome [8]

CC(C)NCC(O)c1ccc2ccccc2c1 (stereo not drawn)
inactive: outcome [1] | outcome [2] | outcome [3] | outcome [4] | outcome [7] | outcome [8]

Cc1cccc(Cl)c1
inactive: outcome [1] | outcome [2] | outcome [3] | outcome [4] | Potency [6] | outcome [8]

CCCCCCCCCOC(=O)CCCCC(=O)OCCCCCCC
inactive: outcome [1] | outcome [2] | outcome [3] | outcome [4] | Potency [6] | outcome [7] | outcome [8]

CCCCCC/C=C/C(=O)OC
inactive: outcome [1] | outcome [2] | outcome [3] | outcome [4] | Potency [5] | Potency [6] | outcome [7] | outcome [8]

CC(=O)O[Si](C)(OC(C)=O)OC(C)=O
inactive: outcome [1] | outcome [2] | outcome [4] | Potency [5] | Potency [6] | outcome [7] | outcome [8]

CC(=O)C(C)O (stereo not drawn)
inactive: outcome [1] | outcome [2] | outcome [3] | outcome [4] | Potency [5] | outcome [7] | outcome [8]

CCC(=O)CC
inactive: outcome [1] | outcome [4] | Potency [5] | Potency [6] | outcome [7] | outcome [8]

ONc1ccccc1
inactive: outcome [1] | outcome [2] | outcome [3] | outcome [4] | Potency [6] | outcome [7] | outcome [8]

CC(C)CCOC(=O)c1ccccc1
inactive: outcome [1] | outcome [2] | outcome [3] | outcome [4] | Potency [5] | outcome [7] | outcome [8]

Cc1ccnc(N)c1
inactive: outcome [1] | outcome [2] | outcome [3] | outcome [4] | Potency [5] | Potency [6] | outcome [7] | outcome [8]

O=NN(CCCl)C(=O)NC1CCCCC1
inactive: outcome [1] | outcome [2] | outcome [4] | Potency [5] | Potency [6] | outcome [7] | outcome [8]

Cc1ccc(C)c([N+](=O)[O-])c1
inactive: outcome [1] | outcome [2] | outcome [3] | outcome [4] | outcome [7] | outcome [8]

C/C=C(\C)C(=O)OCCc1ccccc1
inactive: outcome [1] | outcome [4] | Potency [5] | Potency [6] | outcome [7] | outcome [8]

CCOC(CN1CCN(CC(C)C(=O)c2ccccc2)CC1)c1ccccc1 (stereo not drawn)
inactive: activity change, negative = cytotoxicity [1] -10.1% [at 19 µM] | cAMP activity change [2] 5.14% [at 18.9 µM] | activity change, negative = inhibition [3] 0.0091% [at 19 µM] | activity change, negative = cytotoxicity [4] -9.47% [at 19 µM] | activation [5] 0.845% [at 19 µM] | activity change, negative = cytotoxicity [7] 27.5% [at 18.9 µM] | activity change, negative = cytotoxicity [8] 2.31% [at 19 µM]

O=Cc1cc2ccccc2o1
inactive: outcome [1] | outcome [2] | outcome [3] | outcome [4] | Potency [5] | Potency [6] | outcome [7] | outcome [8]

Cn1c(=O)c2c(ncn2CCO)n(C)c1=O
inactive: outcome [1] | outcome [2] | outcome [3] | outcome [4] | Potency [6] | outcome [7] | outcome [8]

c1ccc2c(CC3=NCCN3)cccc2c1
inactive: outcome [1] | outcome [2] | outcome [4] | Potency [5] | Potency [6] | outcome [7] | outcome [8]
